# According to the supplement of paper PMC6555819:
# Tests used:
# Assay in all cases: PBM binding z-score (relative to random genomic background probes); higher = stronger binding; sequences stand for … in GC…GCGATTGACAGCGTAGAATGAAGG
# [1] = tested on: FXR:RXRa (NR concentration 270 nM, RXRa partner concentration 90 nM)
# Outline: (§1)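 Binding z-scores take random background probes as their reference. They come from custom Agilent 4×180K protein-binding microarrays incubated 1 h with ligand-free nuclear receptor dimers, with antibodies against each partner (one per run) detecting binding. Scanned fluorescence was regression-normalized.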
# [2] = tested on: LXRa:RXRa (NR concentration 270 nM, RXRa partner concentration 90 nM)
# Outline: as §1
# [3] = tested on: LXRa homodimer (NR concentration 270 nM)
# Outline: as §1
# [4] = tested on: LXRb:RXRa (NR concentration 270 nM, RXRa partner concentration 90 nM)
# Outline: as §1
# [5] = tested on: LXRb homodimer (NR concentration 270 nM)
# Outline: as §1
# [6] = tested on: PPARa:RXRa (NR concentration 270 nM, RXRa partner concentration 90 nM)
# Outline: as §1
# [7] = tested on: PPARg:RXRa (NR concentration 180 nM, RXRa partner concentration 90 nM)
# Outline: as §1
# [8] = tested on: PPARg:RXRa 270nM:90nM, anti-RXR (NR concentration 270 nM, RXRa partner concentration 90 nM)
# Outline: as §1
# [9] = tested on: PPARg:RXRa 30nM:10nM, anti-RXR (NR concentration 30 nM, RXRa partner concentration 10 nM)
# Outline: as §1
# [10] = tested on: PPARg:RXRa 90nM:30nM, anti-RXR (NR concentration 90 nM, RXRa partner concentration 30 nM)
# Outline: as §1
Sequence,PBM binding z-score [1],PBM binding z-score [2],PBM binding z-score [3],PBM binding z-score [4],PBM binding z-score [5],PBM binding z-score [6],PBM binding z-score [7],PBM binding z-score [8],PBM binding z-score [9],PBM binding z-score [10]
ACTAGCAGGCCAACGGTCACTCAAGATTAGTCCG,-0.155,-0.0207,0.0255,-0.508,-0.572,1.37,2.56,3.92,2.08,3.72
TAGCCTAGGTTATTGGGCCAGTATAGTACGCATC,-0.0933,0.0825,-0.331,0.173,-0.786,1.61,1.5,1.51,-0.136,0.762
CCTCAAAGTTCAAGGTAACGTAACAGAAAGCAGC,5.83,5.87,3.49,3.83,1.95,4.85,2.87,3.67,0.99,2.22
AGTCAAAGTTCAGGACTAGGTAACGTAAAGCACG,3.95,3.56,1.18,1.7,0.0894,3.41,4.81,5.05,2.27,4.21
TCATATAGGTAAAGGTGAAAGTAGAACGATATGA,1.05,1.4,-0.101,1.28,0.0204,3.29,4.62,4.54,4.45,4.86
AGTCAAAGTTCAGGACGAGGTAACGCAAAGCACG,3.93,3.88,1.08,2.03,0.0872,3.33,4.31,4.9,1.97,3.87
GCCGCTAGGTCAACTGATGGTCAGCTAAAGCTCG,3.97,3.16,0.212,1.89,-0.472,3.71,2.44,3.07,0.658,1.82
TAAATGAGGTTAAAGATCAGGGAACGTGGCGTCG,3.68,3.6,0.629,2.46,1.07,5.14,6.76,6.79,5.89,7.34
CACGAAAGGTCGGTTGAGGTGAGTATACGGATAA,2.53,2.25,0.0219,1.7,0.387,3,0.823,1.36,0.246,0.906
CAAACTCGGTCAAGGTCAAAGTCGGTTTGTGCCA,5.73,5.09,3.66,3.81,1.02,4.81,4.76,4.8,2.42,3.93
GGAACGAGGGCATTCGAGTCGATAGCATGGCGAT,0.976,0.293,-0.802,-0.159,-0.384,1.15,0.824,0.495,-0.192,0.0537
CCTTACGGGTCACACCAGGTTATAGCATCGGAGT,5.86,6.35,1.01,4.08,0.198,5.2,5.14,4.95,2.28,3.6
CCTTGCGGGTCACGAGGTTATAGCACGACGAGCG,6.38,4.25,0.382,3.71,-0.139,5.87,7.48,6.95,4.06,5.86
CAAACTAGGTCAAAAGTCAAAGTCGAGCCAACCA,4.73,3.95,0.814,2.97,0.644,6.39,11.9,9.92,9.77,11
CCCACTGGGGCAAGGTTACCATAACGCACAGCCA,0.184,0.769,-0.0723,0.417,-0.882,2.46,4.81,4.76,1.92,4.56
AATACAGGGTCACTAGGCCAGAGGAGGTACGAAT,5.85,4.93,0.963,3.62,1.31,5.54,8.18,6.63,3.82,5.65
TCTATTAGTTGAAGGGCGACCGACGAGTCCGTTT,0.994,1.03,0.292,0.778,0.384,0.661,-0.000303,2.13,3.99,2.9
CTACCAAGGTGAACAGGGTCGTTGATTACTATTC,1.07,0.788,-0.0558,1.58,-0.226,2.32,1.23,1.38,0.0525,0.997
CGTCCAAGGTCAGAGAGGCCAGTGAATGCCGAGT,4.34,2.95,0.144,2.18,-0.662,3.93,2.04,2.45,-0.0839,1.33
ATCGAAAGCTCGAGGTGAGTATAGAGAAAGGGAA,-0.382,-0.596,-0.515,-0.793,-0.851,-0.028,0.163,-0.516,-0.268,-0.554
TCTATTAGTTGATTAGGGTAACCGAAACAGCGGA,0.555,0.884,0.302,1.09,0.799,1.01,0.052,1.86,3.73,2.87
CGTCCAAGGTCAGCAGGACAGTGAAAGCGACGTG,5.11,3,-0.143,2.24,-0.588,4.36,2.83,3.16,0.274,2.07
AGAATGAGGTTACCACAGATCAGGGAAACGCTTG,1.97,6.39,-0.0372,3.08,-0.518,3.53,2.72,2.65,1.11,1.73
